# Measurements from PubChem BioAssay.
# Records with an inconclusive call do not appear. For part of these data: Measured potencies and affinities stand elsewhere. The source made the active and inactive calls. Cut-off read from the data, not from the text of the source, unless noted: active = inhibition above about 80%; inactive = the rest.
# Legend:
# [1] = blockers of polyQ-driven CASP3 activation – cell-based (AID 1583); settings: polyglutamine-induced caspase-3 activation, cell assay; stronger effect = higher value;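 tested at 10 µM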
# [2] = yeast 75Q aggregation reduction – 75Q-TubU reporter (AID 1593); settings: Yeast 75Q polyglutamine aggregation reporter
# [3] = restoration of touch response, mutant HTT neurons – whole organism, C. elegans mechanosensory neurons, N-terminal huntingtin (AID 1599); settings: C. elegans polyQ-huntingtin mechanosensory neurons, stronger effect = higher value
# [4] = blockers of cytochrome c efflux from mitochondria – biochemical, purified mitochondria (AID 1603); settings: stronger effect = lower value;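 note: mouse liver mitochondria challenged with calcium chloride; signal normalized to the plate average as 100%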
# [5] = polyglutamine aggregate formation blockers (AID 1604); settings: polyglutamine-induced protein aggregation inhibition assay; stronger effect = higher value; tested at 2.5 µM
# [6] = glutamate transport activators, MN-1 cells, MN-1 cell line (AID 1612); settings: MN-1 motor neuron cells, stronger effect = higher value;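 note: tested at 1 µM final; 0% = mean of DMSO vehicle wells on each plate; positive means more glutamate uptake than control and negative means less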
# [7] = GFP-Q80 aggregate reduction, neuronal-like cells, cell-based, NGF-treated PC12, GFPQ80 (AID 1614); settings: PC12 NGF-treated GFP-polyQ80 inclusion reduction;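 note: lower means fewer inclusions and 0 means no inclusions at all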
# [8] = 75Q-TubH aggregate inhibition, S. cerevisiae, yeast (AID 1616); settings: S. cerevisiae 75Q-TubH polyglutamine aggregation suppression; stronger effect = higher value
# [9] = growth inhibition, single agent or in combination, cell-based, chromothripsis tumors, cisplatin or BGB combos (AID 1671449); settings: LFS_MB_P medulloblastoma cells;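 note: cells exposed for 96 hours; 0% = vehicle DMSO and 100% = killing by high DMSO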
# [10] = growth inhibition, single agent and combos, cell-based, chromothripsis tumors, cisplatin or BGB combos (AID 1671450); settings: HDN33 neuroblastoma cells, stronger effect = higher value;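 note: cells exposed to compound for four days; 0% = vehicle DMSO and 100% = cell killing by high DMSO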
# [11] = growth inhibition, single agents and combos, ICB984, cell-based, cisplatin or BGB combos, synergistic combos for chromothripsis tumors (AID 1671451; call rule not given here;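 note: cells exposed for 96 hours before readout; 0% = vehicle DMSO and 100% = killing by high DMSO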); settings: ICB984 medulloblastoma cells, drug combinations, stronger effect = higher value
# [12] = growth inhibition, single agents and combos, LFS_MB_1R, cell-based, cisplatin or BGB combos, synergistic combos for chromothripsis tumors (AID 1671452); settings: LFS_MB_1R medulloblastoma cells, stronger effect = higher value;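 note: cells exposed for 96 hours before readout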
# [13] = growth inhibition, single agents and combos, HTB85, cell-based, BGB or cisplatin IC20 combos, synergistic combos for chromothripsis tumors (AID 1671453); settings: HTB85 osteosarcoma cells, drug combinations, stronger effect = higher value;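 note: cells exposed for 96 hours before readout; 0% = vehicle DMSO and 100% = high DMSO killing control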
# [14] = growth inhibition, single agents and combos, CRL2098, cell-based, BGB or cisplatin IC20 combos, synergistic combos for chromothripsis tumors (AID 1671454); settings: CRL2098 osteosarcoma cells, drug combinations, stronger effect = higher value;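 note: cells exposed for 96 h before readout; 0% = vehicle DMSO and 100% = killing by high DMSO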
# [15] = growth inhibition, single agents and combos, HD-MB03, cell-based, BGB or cisplatin IC20 combos, synergistic combos for chromothripsis tumors (AID 1671455; in the data active = inhibition above about 83%;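 note: 0% = vehicle DMSO and 100% = high DMSO as cytotoxic control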); settings: HD-MB03 medulloblastoma cells, stronger effect = higher value
# [16] = growth inhibition, single agents and combos, UWB1.289, cell-based, BGB or cisplatin combos, synergistic combos for chromothripsis tumors (AID 1671456); settings: UWB1.289 ovarian carcinoma cells, stronger effect = higher value;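 note: cells exposed to compound for four days; 0% = vehicle DMSO and 100% = killing by high DMSO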
# [17] = growth inhibition, single agents and combos, LFS_MB_2R, cell-based, cisplatin combos, synergistic combos for chromothripsis tumors (AID 1671457); settings: LFS_MB_2R medulloblastoma cells, stronger effect = higher value;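 note: cells exposed to compound for four days before readout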
# [18] = growth inhibition, MDA-MB-436, cell-based, BGB or cisplatin combos, synergistic combos for chromothripsis tumors (AID 1671458; call rule not given here;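 note: cells exposed for 96 hours; 0% = vehicle DMSO and 100% = killing by high DMSO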); settings: MDA-MB-436 breast carcinoma growth inhibition, drug combinations, stronger effect = higher value
# [19] = UWB1.289_BRCA1 ovarian cancer growth, cell-based, BGB or cisplatin combinations (AID 1671459); settings: UWB1.289 BRCA1 ovarian carcinoma, drug combinations, stronger effect = higher value
# [20] = drug combination toxicity in non-malignant astrocytes – cell-based, BGB or cisplatin IC20 combos, cytotoxicity control for chromothriptic childhood tumor combination screen (AID 1671460); settings: Human astrocytes, viability inhibition, drug combinations, at 0.5 µM, stronger effect = higher value;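 note: cells exposed to compounds for 96 hours before viability readout; 0% = vehicle and 100% = killing control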
# [21] = BT084 cell growth, single and combined drugs, ICGC_MB145, cisplatin and BGB IC40 combos (AID 1671461); settings: BT084 medulloblastoma cells, drug combinations, stronger effect = higher value;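 note: cells exposed to drugs for 96 hours; 0% = vehicle DMSO and 100% = high DMSO full killing control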
# [22] = RCMB18 cell growth, single agent and combined, cisplatin and BGB IC40 combos (AID 1671462); settings: RCMB18 medulloblastoma cells, stronger effect = higher value;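 note: cells exposed to compound for four days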
# [23] = CRL1545 cell growth, single agent and combined, cisplatin and BGB IC20 combos (AID 1671464); settings: CRL1545 osteosarcoma cells, stronger effect = higher value;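 note: cells exposed to compound for 96 hours before readout; 0% = vehicle DMSO and 100% = high DMSO killing control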
# [24] = rescue of PC12 cells from polyQ htt toxicity – LDH release (AID 1610); settings: PC12 mutant huntingtin toxicity, final LDH at 4 uM, stronger effect = lower value
# [25] = P. berghei load reduction in hepatocytes – cell-based, HepG2, luciferase luminescence, HepG2 viability, primary screen (AID 624349; in the data active = parasite load remaining mostly below about 12%, no sharp cut-off; inactive = mostly above about 10%;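 note: 100% = mean of DMSO negative control wells on the same plate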); settings: P. berghei liver stage in HepG2, luciferase luminescence, concentration not given here; parasite load remaining: stronger effect = lower value; viability: measured here: HepG2 viability without parasites
# [26] = target: Mitogen-activated protein kinase 7 (Homo sapiens) (UniProt Q13164); test: Gal4-ERK5 driven luciferase induction – cell-based, HTS, primary screen (AID 1508626;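 active = luciferase signal above three times the same-plate solvent-only control wells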;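 note: luciferase driven by Gal4-ERK5 fusion binding five Gal4 sites before minimal TATA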); settings: HeLa Gal4-ERK5 transactivation, 18 h, at 5 µM, stronger effect = higher value
# Mitogen-activated protein kinase 7 (Homo sapiens), sequence (Q13164 whole entry, looked up, the tested form may be a part): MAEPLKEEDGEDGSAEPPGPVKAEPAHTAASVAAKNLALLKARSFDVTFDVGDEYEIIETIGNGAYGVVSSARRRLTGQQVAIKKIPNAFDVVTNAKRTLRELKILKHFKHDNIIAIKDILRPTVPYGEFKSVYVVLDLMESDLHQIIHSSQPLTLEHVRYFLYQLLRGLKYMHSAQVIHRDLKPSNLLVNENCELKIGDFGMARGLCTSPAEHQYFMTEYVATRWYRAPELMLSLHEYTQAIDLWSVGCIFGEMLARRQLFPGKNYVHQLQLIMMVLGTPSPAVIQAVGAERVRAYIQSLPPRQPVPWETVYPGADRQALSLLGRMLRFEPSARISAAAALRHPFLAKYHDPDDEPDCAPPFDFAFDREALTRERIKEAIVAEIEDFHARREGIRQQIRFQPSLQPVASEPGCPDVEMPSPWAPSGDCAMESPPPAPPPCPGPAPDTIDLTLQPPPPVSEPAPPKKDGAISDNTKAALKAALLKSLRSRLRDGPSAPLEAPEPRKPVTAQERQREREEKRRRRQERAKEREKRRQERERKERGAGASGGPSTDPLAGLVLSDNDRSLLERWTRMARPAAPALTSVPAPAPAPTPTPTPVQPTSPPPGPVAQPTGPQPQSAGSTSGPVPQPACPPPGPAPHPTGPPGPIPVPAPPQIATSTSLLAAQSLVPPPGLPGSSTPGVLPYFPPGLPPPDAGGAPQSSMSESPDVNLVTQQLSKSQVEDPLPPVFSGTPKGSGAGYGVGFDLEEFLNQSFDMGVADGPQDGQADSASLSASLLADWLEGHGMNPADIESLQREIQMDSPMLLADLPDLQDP
# [27] = measured here: combination with BGB IC40, at 0.05 µM
# [28] = measured here: with BGB IC20 combination, at 0.5 µM
# [29] = measured here: with cisplatin IC20 combination, at 0.5 µM
# [30] = measured here: combination with cisplatin, at 0.5 µM
# [31] = measured here: combination with cisplatin, at 5 µM
smiles,measurement,setting,value
CCC1(c2ccccc2)C(=O)NC(=O)NC1=O,inhibition,[1],-1.25%
same,score,[2],1.23
same,rescue above control,[3],9.64
same,cytochrome c release ratio,[4],0.88
same,inhibition of aggregation,[5],45.6%
same,glutamate uptake change,[6],11.7%
same,inclusion score,[7],2
same,aggregation suppression score,[8],1.66
same,inhibition,"[9]; at 0.5 µM, stronger effect = higher value",93.2% (active)
same,inhibition,"[9]; measured here: combination with BGB IC20, at 0.005 µM",-28.1%
same,inhibition,"[9]; measured here: combination with BGB IC40, at 0.005 µM",-59.2%
same,inhibition,[9]; [27],-45.6%
same,inhibition,"[9]; measured here: combination with cisplatin, at 0.5 µM, stronger effect = higher value",121%
same,inhibition,"[9]; measured here: combination with cisplatin, at 5 µM, stronger effect = higher value",-2.25%
same,inhibition,"[10]; BGB combo, at 5 µM",-9.62%
same,inhibition,[10]; at 0.5 µM,-12.9% (inactive)
same,inhibition,"[10]; cisplatin combo, at 5 µM",-2.75%
same,inhibition,[10]; [28],-25.3%
same,inhibition,[10]; [29],-2.08%
same,inhibition,"[10]; single agent, at 5 µM",3.79%
same,inhibition,"[11]; BGB IC20 combo, at 0.005 µM",-3.73%
same,inhibition,"[11]; BGB IC40 combo, at 0.005 µM",-9.29%
same,inhibition,"[11]; BGB IC40 combo, at 0.05 µM",-3.16%
same,inhibition,[11]; at 0.5 µM,-22.9% (inactive)
same,inhibition,"[11]; cisplatin combo, at 0.05 µM",-8.4%
same,inhibition,"[11]; cisplatin combo, at 0.5 µM",-26.1%
same,inhibition,"[11]; cisplatin combo, at 5 µM",-13.3%
same,inhibition,"[11]; measured here: 5 uM single agent, at 5 µM",-22.7%
same,inhibition,[12]; at 0.5 µM,-18.1% (inactive)
same,inhibition,[12]; [27],-31.8%
same,inhibition,[12]; [30],-10.4%
same,inhibition,[12]; [31],5.72%
same,inhibition,[13]; at 0.5 µM,-10.5% (inactive)
same,inhibition,"[13]; measured here: with BGB IC20, at 0.5 µM",-10.6%
same,inhibition,"[13]; measured here: with BGB IC20, at 5 µM",7.72%
same,inhibition,"[13]; measured here: with cisplatin IC20, at 0.5 µM",-9.45%
same,inhibition,"[13]; measured here: with cisplatin IC20, at 5 µM",10.2%
same,inhibition,"[13]; single agent, at 5 µM",-5.59%
same,inhibition,[14]; at 0.5 µM,-52.1% (inactive)
same,inhibition,"[14]; measured here: combination with BGB at IC20, at 0.5 µM",-60.5%
same,inhibition,"[14]; measured here: combination with cisplatin at IC20, at 0.5 µM",-54.7%
same,inhibition,[15]; at 0.5 µM,-4.07% (inactive)
same,inhibition,"[15]; measured here: combo with BGB at IC20, at 0.5 µM",2.98%
same,inhibition,"[15]; measured here: combo with cisplatin at IC20, at 0.5 µM",-10.5%
same,inhibition,[16]; at 0.5 µM,-5.54% (inactive)
same,inhibition,"[16]; measured here: inhibition with BGB combination, at 0.05 µM",-21.7%
same,inhibition,"[16]; measured here: inhibition with cisplatin combination, at 0.05 µM",-12%
same,inhibition,[17]; at 0.5 µM,-20.1% (inactive)
same,inhibition,[17]; [30],-6.12%
same,inhibition,[17]; [31],0.169%
same,inhibition,[18]; at 0.5 µM,-2.75% (inactive)
same,inhibition,"[18]; measured here: BGB combination, at 0.5 µM",-2.38%
same,inhibition,"[18]; measured here: BGB combination, at 5 µM",1.86%
same,inhibition,"[18]; measured here: cisplatin combination, at 0.5 µM",-5.56%
same,inhibition,"[18]; measured here: cisplatin combination, at 5 µM",-1.94%
same,inhibition,"[19]; BGB combination, concentration series, at 5 µM",22.9%
same,inhibition,[19]; at 0.5 µM,-1.68% (inactive)
same,inhibition,"[19]; cisplatin combination, concentration series, at 5 µM",16%
same,inhibition,[20],10.1% (inactive)
same,inhibition,[20]; measured here: combo with BGB IC20,11.5%
same,inhibition,[20]; measured here: combo with cisplatin IC20,13.6%
same,inhibition,[21]; at 0.5 µM,3.01% (inactive)
same,inhibition,"[21]; cisplatin combination, at 0.5 µM",4.39%
same,inhibition,"[21]; cisplatin combination, at 5 µM",0.177%
same,inhibition,"[21]; measured here: BGB IC40 combination 0.05 uM, at 0.05 µM",-27.4%
same,inhibition,"[21]; single agent, at 5 µM",8.07%
same,inhibition,[22]; at 0.5 µM,1.72% (inactive)
same,inhibition,"[22]; cisplatin combo, at 5 µM",5.8%
same,inhibition,"[22]; measured here: BGB IC40 combination, at 0.05 µM",-18.8%
same,inhibition,[22]; [30],-11.9%
same,inhibition,"[22]; single agent, at 5 µM",10.7%
same,inhibition,[23]; at 0.5 µM,-19.2% (inactive)
same,inhibition,[23]; [28],-11.8%
same,inhibition,[23]; [29],-24.8%
same,inhibition,"[23]; single agent, at 0.05 µM",8.97%
same,inhibition,"[23]; single agent, at 5 µM",-18.2%
CNC1(c2ccccc2Cl)CCCCC1=O (stereo unspecified),inhibition,[1],12.3%
same,score,[2],1.43
same,rescue above control,[3],-2.24
same,cytochrome c release ratio,[4],1.27
same,inhibition of aggregation,[5],3.17%
same,glutamate uptake change,[6],-3.45%
same,inclusion score,[7],2
same,aggregation suppression score,[8],1.36
CCCCCc1cc(O)c2c(c1)OC(C)(C)C1CC=C(C)CC21 (stereo unspecified),inhibition,[1],13.2%
same,score,[2],-0.66
same,rescue above control,[3],-4.34
same,cytochrome c release ratio,[4],1.71
same,inhibition of aggregation,[5],42.9%
same,normalised LDH release,[24],0.999
same,glutamate uptake change,[6],-49.9%
same,aggregation suppression score,[8],0.105
CCCCCc1cc(O)c2c(c1)OC(C)(C)c1ccc(C)cc1-2,inhibition,[1],29.1%
same,score,[2],-1.59
same,rescue above control,[3],9.18
same,cytochrome c release ratio,[4],1.94
same,inhibition of aggregation,[5],-2.04%
same,normalised LDH release,[24],0.953
same,glutamate uptake change,[6],-26.4%
same,aggregation suppression score,[8],-0.155
CC[C@H]1C(=O)OC[C@@H]1Cc1cncn1C,parasite load remaining,[25],76.7% (inactive)
same,viability,[25],70.2%
same,luciferase signal,[26],84 AU (inactive)
CC[C@@H]1[C@@H](O)N2C3C[C@H]1C1C(O)[C@]4(C[C@@H]12)c1ccccc1N(C)[C@@H]34 (stereo partly specified),inhibition,[1],7.74%
same,score,[2],0.91
same,rescue above control,[3],-2.66
same,cytochrome c release ratio,[4],0.89
same,inhibition of aggregation,[5],-46.3%
same,glutamate uptake change,[6],-1.35%
same,inclusion score,[7],2
same,aggregation suppression score,[8],1.31
